Results as given in the supplement of paper PMC11417369.
Whole data set: some 25,000 sequences, median “ln(normalized median fluorescence intensity)” near 9.3, cut for the highest 2% near 10. This excerpt belongs to a sample that is enriched for the highest values.

system: PF3D7_0420300 AP2 domain 1 (GST-tagged); assay: gcPBM binding intensity (ln(normalized median fluorescence intensity)); higher = stronger DNA binding
Method in brief: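 Using an Agilent 4 × 180k array, primer-extended double-stranded 36-bp intergenic genomic probes and negative controls were exposed for 1 h to GST-fused P. falciparum DNA-binding domains expressed in E. coli. Binding was carried out in 1× PBS with 1% milk, 0.2 mg/ml BSA, 0.5% salmon testes DNA and 0.03% Triton X-100, and protein was detected with Alexa488 anti-GST antibody and a 488 nm scan. Binding intensity is the highest Masliner-normalised natural-log median intensity across replicate spots of either probe orientation.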

Sequence	gcPBM binding intensity (ln)
AAATAATTTGTTGACACACACACACCCATACATATA [CACACA_site2285]	10.2
TATATATAAAAATATACACACACAAATGTATATATA [CACACA_site7956]	9.54
ATTATGTGCCAATACACACACACATATATATATATA [CACACA_site468]	9.9
ATTAAACATAAATATGCACACATATACATATATTCA [CACACA_site8850]	9.4
TACATACACAGACACACACACATATATATATATATA [CACACA_site3557]	9.89
ATTGTGCTCATCAGCACACACAACATCATGTAATAA [CACACA_site1863]	9.47
AACAAAATTGAAGGAACACACATACAGATATATATA [CACACA_site4264]	9.81
GAGATAAAATAAAACACACACATATATATATAGAAT [CACACA_site2197]	10.1
CTAAAATACGAACACACACACACATATAAATAAATA [CACACA_site7872]	10.3
ATATAAAGAAAAGGAACACACAAATATATATATATA [CACACA_site463]	9.57
AAATATTAGTAACACAGACACACAAAAAAAAAAAAA [CACACA_site2175]	9.5
CACACGCACGGACACACACACAAAAAAAAAAAGAAA [CACACA_site6378]	9.7
AAAAATTTGGCATACACACACACACCGACACAGACA [CACACA_site4489]	10.1
TAATATAACAAAAAAATAAAATAAAATAAAAAATAA [CACACA_negctrl_site109]	9.35
AAAAAACACGCGCACACACACACACGCGCCCACATA [CACACA_site7106]	10.3
TAGTATAATATGAACACACACACACGCACAAAAAAA [CACACA_site7035]	10.1
AAATTTACAATACATTGTACATATTAATAATATTCC [XGTACX_site3646]	9.17
TATACATACAGACCCACACACAAAAAAAAAAAAAAA [CACACA_site6536]	9.38
AATTCTTTCATATATTGTACGTATTCCCATAAAATA [XGTACX_site5923]	9.36
TGTATTAATATGGTAATACACACTAATATACTTTTG [CACACA_site1610]	9.38
TAATTTTTAATTGTAGCATGCAGTATTTTTAAATAT [TGCATGCA_site140]	8.97
ATTGCATATAATGGCACACATAAATCCATAATATAT [CACACA_site297]	9.29
TACATACACGGACACACACACATATATATATATATA [CACACA_site5883]	9.95

Sequence	gcPBM binding intensity (ln)
TCTTTTAAATAACAACATAAATAAATAAATAAATAA [GTGCAC_negctrl_site319]	9.01
AAAGGAGGGAATTTTTCTAGGTGTGGAGTGCTACTC [XGTACX_negctrl_site63]	9.44
AAATAAAACAGACACACACACACATACACAAAAAAA [CACACA_site7753]	10.2
CATATTTGTGGACACACACACATATTTATATATATA [CACACA_site5887]	9.75
TACAAACACCCATATACACACAAAAAAAAAATAAAA [CACACA_site5421]	9.55
CAAAAAATGAAACACACACACACACCCATAAATAAA [CACACA_site1231]	10.1
ACCTTTGATATATACACACACATAAAAAAAATATAT [CACACA_site6952]	9.93
ATATATATGAAACACACACACAAAAAAAAAAAAAAA [CACACA_site3647]	9.69
TTATTAACCTAAATTAGTACATATAATATAAAAAAT [XGTACX_site8661]	9.18
CACATATATACACATACACACACACCCATACACCCA [CACACA_site8505]	10.2
TAAATAAAAAAACACACACACATATATATATATATA [CACACA_site2269]	9.94
ATGTATATGTCTATATGTACTTATATTTTATTTTTT [XGTACX_site5902]	9.37
AAAGAAAAATTAACATGTACAAAAATTACTTGTTCA [XGTACX_site6725]	9.21
CATACATACAAACACACACACATATATATACATACA [CACACA_site852]	10.2
TATATTAAACCATGTAGTACCTTGAATAAATATTAT [XGTACX_site8254]	9.23
TATTAATACAGACACACACACACACTAATTAAAATA [CACACA_site7967]	10.1
AGATAAAATAAATACACACACATAAATACGTACAAA [CACACA_site4739]	10.2
TGTTTAACATTTATATGTACATATATTCACATATTA [XGTACX_site342]	9.29
ATAAATAAAGGACACACACACACACTAGAAAAAAAA [CACACA_site5450]	10
AAAAAGTGACTCCTTACACACTTTACATAATTTAGT [CACACA_site4606]	9.46
TATTGTAGAGGCAAAAGTACACATTTAATAATTTCC [XGTACX_site1151]	9.23
TCATATATTTATGTATGTACATATATATATAGATTA [XGTACX_site380]	9.01
AATATTAAAATATAAACACACAAAATTCAATTATAT [CACACA_site5971]	9.61

Sequence	gcPBM binding intensity (ln)
AAAAAAAAAAAAAACACACACACACCCATACCCATA [CACACA_site5577]	10.1
TATATATATATATATACACACACACTAATAAAAAAA [CACACA_site8426]	10
TGTAAATTTGGCATCACACATAAATAAACATATAAA [CACACA_site4497]	9.4
AAAAAAATAAGACACACACACAAAAAAATAAAAATA [CACACA_site6357]	10.1
AAAAAAAAAAAAAGTACACACTTTTGCGTACAAGTA [CACACA_site5672]	9.32
AATGCTATCATTAATGCACACATTTAAAATTAATAT [CACACA_site3548]	9.22
AACTTGTATTTATACACACACACACTAGCTTTTTTT [CACACA_site5132]	10.2
CTAAAAATTTTAATTGCACACCACGTTGGACTATTT [CACACA_site1489]	9.24
GTTAAAAAAAGGAGAGATCTCACACAAATATATATA [GTGCAC_negctrl_site117]	9.22
TATAACAAATAAAAATGTACATATATATAATATATA [XGTACX_site6173]	9.38
CATATTTGGAAACACACACACATATTTATATATATA [CACACA_site3569]	9.95
GATGTGTAAATAAGGATATATAACAATCAACAAAAC [XGTACX_negctrl_site494]	9.72
ACAAATAAATAAAAAACACACACAAATAAATAAATA [CACACA_site8708]	10.1
AAATTATAAATACCTACACACTTATCAAAATAAATT [CACACA_site5280]	9.56
TTTCTAATTTATATCACACACATATTTATATAGTAA [CACACA_site6813]	9.41
ATAAAAAATATCACATAAAATAAAAAAAGAAAGGAT [XGTACX_negctrl_site294]	9.62
TTCATTCTATAAAACACACAAATATTTTTGTATCCC [CACACA_site6458]	9.2
AGAAGCATACATCAAGCACACACACCCACACCCACA [CACACA_site8014]	9.99
ATAAGAAAAAAGAACTGTACTAATAAAATATAAAAA [XGTACX_site3715]	9.3
TATAAATATACACCCACACACATATATATATATATA [CACACA_site3745]	9.66
TAATTAACAAACTATAGTACACAAAATACTTCATAT [XGTACX_site6375]	9.44
ATTAATATATTATCATGTACACAAAAATAATTTTAT [XGTACX_site7257]	9.13
AAAAAATATAAAAAAACACACAAAAAAAAAAAAAAA [CACACA_site1382]	9.4

Sequence	gcPBM binding intensity (ln)
TAATATATGTTATATACACACATATAAATATAAATA [CACACA_site6339]	9.2
ATTCATTTTATTTTTTCACACACACCGATATATATA [CACACA_site9097]	10
TATGCAAGGAACCACACACACACACCGAAATGTATA [CACACA_site4573]	10.1
GGCCCAACTTCTTCTGACGAAAACGTAAATTGTGTG [XGTACX_negctrl_site533]	9.22
TACAATATTTTGAGACGTACATATATACATTTACAT [XGTACX_site5880]	9.24
AATACAATTTATAACACACACACAAGAATACCTATA [CACACA_site6705]	10.3
CAAACACCCAAACACACACACACATACATACATACA [CACACA_site8044]	10.2
GGAACTTATTTTTATACACACATATGTGCATATTAT [CACACA_site629]	9.68
ATAATTTGGAAACACACACACACACCCACATATATA [CACACA_site2286]	10.3
TTCATTCAAATTAACGTGCACATTATTAGTAAAAAC	9.08
AAGACACAAAAACACACACACATACATACATACATA [CACACA_site454]	9.91
CATATATATTTGTTCACACACACACCCAAAAAAAAA [CACACA_site2476]	9.99
TTTTTTATTTTTTACATATTTAGCTCATATTTATAT [GTGCAC_negctrl_site491]	9.44
ATAGTATACAGACACACACACACACCGATATATATA [CACACA_site8511]	10.3
TTTGTGATATTATATTGTACCCTATATTTATTATAA [XGTACX_site4240]	9.56
CATACACCCATACATACACACATACAGATATATATA [CACACA_site5123]	9.74
AATACAATTTTTAACACACACACAATAATACAGATA [CACACA_site4823]	10.2
CACAAACAAAAACACACACACACACCGACAAAAATG [CACACA_site5362]	10
AAAAATTATAGAAAAGTGCAATACATGTTACACCAT	9.28
AAGGGGTAAAGAAAAACACACAAAAAATAAAAATAT [CACACA_site361]	9.65
